Results on 57 molecules are retold here after PubChem BioAssay AID1259416 (Broad Institute, 2018).

The structures appear in SMILES notation. Values joined by “and” are separate entries in the source; they are usually repeats but may differ in a detail not shown here. Identical values can stand only once. The campaign covered roughly 69,000 compounds. About 2,600 (3.8%) were called active. No stated cut-off is given here; in the data, active means activity change below about -70% (passing the limit was not always enough); inconclusive means no clear call, values can overlap the other calls. For the sample, actives were picked, then their nearest neighbours and some compounds at random. A structure can be active in one record and inactive in another.

A short description of the test: inhibitors of Toxoplasma growth in IFN-γ-primed hosts – cell-based, primary screen (AID 1259416).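 Further: host cells are HeLa cells infected with Toxoplasma gondii.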 Particulars: Toxoplasma gondii growth in IFN-gamma-treated host cells; stronger effect = lower value; concentration not given here.
In the case of `Cn1ccnc1-c1ccc(N2CCCC(OCc3cccnc3)C2)nn1` (configuration not stated), the activity change, negative = inhibition is -19% (inactive).

`CN(C)C(=O)[C@@]12CCCN(Cc3cccs3)C[C@@H]1CN(Cc1cnn(C)c1)C2`: the activity change, negative = inhibition is -0.124% (inactive).

For the molecule `CC(C)(O)CC[C@@H](O)[C@](C)(O)[C@@H]1CC[C@@]2(O)C3=CC(=O)[C@@H]4C[C@@H](O)[C@@H](O)C[C@]4(C)[C@@H]3CC[C@]12C`, the activity change, negative = inhibition is 12.2% (inactive).

Consider `C[C@H]1O[C@@H](O[C@H]2[C@@H](O)C[C@H](O[C@H]3[C@@H](O)C[C@H](O[C@H]4CC[C@]5(C)C6C[C@@H](O)[C@]7(C)[C@@H](C8=CC(=O)OC8)CC[C@]7(O)C6CC[C@@H]5C4)O[C@@H]3C)O[C@@H]2C)C[C@H](O)[C@@H]1O` (some centres not stated), for which the activity change, negative = inhibition was -64.8% (inactive) and -73.6% (active).

With `COCC1c2nnn(CC3CC3)c2CCN1C(=O)N(C)C` (configuration not stated), the activity change, negative = inhibition was -2.44% (inactive).

Turning to `O=c1[nH]c2ccccc2n1C1CCN(CCOc2ccccc2)CC1`, the activity change, negative = inhibition was -49.4% (inactive).

Consider `O=C(Cc1ccccn1)N1[C@@H]2CNc3ccccc3[C@@H]2[C@@H]1CO`, for which the activity change, negative = inhibition is 1.07% (inactive).

`Cn1c(CNC(=O)CC2CCCC2)nnc1SCc1ccccn1`: the activity change, negative = inhibition was 2.95% (inactive).

On to `CC(=O)N1CC2(CCN(C(=O)C3CCNCC3)CC2)CC1C(=O)O` (configuration not stated), for which the activity change, negative = inhibition was -40.5% (inactive).

In the case of `O=C(Nc1cccnc1)c1cc2c(s1)-c1ccccc1CC2`, the activity change, negative = inhibition was -101% (active).

Consider `CCN1CCO[C@H]2CN(S(=O)(=O)c3cccs3)CC[C@@H]2C1`, for which the activity change, negative = inhibition is 1.58% (inactive).

With `COc1ccc(S(=O)(=O)CCNS(=O)(=O)N2CCCC(C)C2)cc1` (configuration not stated), the activity change, negative = inhibition was 2.67% (inactive).

For `C[C@@H]1CN([C@@H](C)CO)C(=O)CCCn2cc(nn2)CO[C@H]1CN(C)S(=O)(=O)c1ccc(-n2cccn2)cc1`, the activity change, negative = inhibition is -114% (active).

`O=C(Cc1ccc(F)cc1)N1CC[C@@H](O)[C@@H]1Cc1ccccc1`: the activity change, negative = inhibition is -30.4% (inactive).

With `O=C(c1ccc(F)cc1)N1CCc2c([nH]c3ccccc23)C1c1ccccc1` (configuration not stated), the activity change, negative = inhibition is 63% (inactive).

For the molecule `N#Cc1ccc(-c2ccc([C@@H]3[C@H]4CNC[C@@H]3N4Cc3ccc4c(c3)OCO4)cc2)cc1`, the activity change, negative = inhibition is -70.6% (active).

Consider `CN(C)C1CCN(C(=O)c2ccnn2-c2ccc3ccc(-c4ccccc4)cn23)CC1`, for which the activity change, negative = inhibition is -101% (active).

Regarding `COc1ccccc1-c1nc(Cc2noc(-c3cccnc3)n2)c(C)o1`, the activity change, negative = inhibition is -62.2% (inactive).

Take `CCCCc1c(O)cc(-c2ccccc2)n(Cc2ccccc2)c1=O`: the activity change, negative = inhibition was -76.1% (active).

As for `CCOC(=O)c1nc(N2CCN(Cc3ccc4c(c3)OCO4)CC2)c2ccccc2n1`, the activity change, negative = inhibition was 42.4% (inactive).

For `Cc1ccc(NC(=O)CC(=O)NCCc2cnc[nH]2)cc1Cl`, the activity change, negative = inhibition is 5.77% (inactive).

For `CC(C)Cc1cc(C(=O)N2CCCC3(CN(C)C(=O)O3)C2)on1` (configuration not stated), the activity change, negative = inhibition is 3.84% (inactive).

Take `O=S(=O)(c1ccc2c(c1)OCCO2)N1CCN(c2ccc(C(F)(F)F)cn2)CC1`: the activity change, negative = inhibition was -88% (active).

For `Cn1nc(C(=O)O)c2ccccc2c1=O`, the activity change, negative = inhibition was 58.7% (inactive).

For the molecule `c1ccc(N2CCN(N=C3c4ccccc4-c4ccccc43)CC2)nc1`, the activity change, negative = inhibition was -103% (active).

As to `COc1ccccc1CCC(=O)N1CCC2(CC1)Nc1cccnc1NC2=NC(C)(C)C`, the activity change, negative = inhibition is 74.7% (inactive).

Turning to `CCc1cn[nH]c1C1CCN(C(=O)C2COc3c(cccc3OC)C2)CC1` (configuration not stated), the activity change, negative = inhibition was -0.504% (inactive).

On to `CCC(=O)N1Cc2cc(C(=O)NCc3cccc(F)c3)nc(-c3cccc(C4=CCCC4)c3)c2[C@H]1CCO`, for which the activity change, negative = inhibition is -51.7% (inactive).

With `Cc1ccc(C(=O)N2CC[C@H]3[C@@H]2CCN3c2nncs2)o1`, the activity change, negative = inhibition was 17.4% (inactive).

With `CNS(=O)(=O)c1ccc([C@@H]2C[C@H](NC(C)=O)C[C@H](CC(C)C)O2)cc1`, the activity change, negative = inhibition is -22.6% (inactive).

As for `Cc1cc(NC(=O)CC2CCCCC2)n(-c2ncnc3c2cnn3-c2ccc(Cl)cc2)n1`, the activity change, negative = inhibition is 16.1% (inactive).

On to `Cc1cc(CNC(=O)c2cccc(C3CCNC3)c2)ccc1F` (configuration not stated), for which the activity change, negative = inhibition was -1.39% (inactive).

Consider `c1ccc(C2CCCN2Cc2ccc3occc3c2)nc1` (configuration not stated), for which the activity change, negative = inhibition was 2.99% (inactive).

As to `COCC(=O)N1CCC(N(C)Cc2ccccc2)CC1C(=O)O` (configuration not stated), the activity change, negative = inhibition is 3.74% (inactive).

`O=C(NCc1cccnc1)c1ccc(N2CCC(NC3C4CC5CC(C4)CC3C5)CC2)cc1` (configuration not stated): the activity change, negative = inhibition is 5.88% (inactive).

Consider `COc1cccc2[nH]c(C(=O)N3CCCC(c4cc(CN(C)C)n(C)n4)C3)cc12` (configuration not stated), for which the activity change, negative = inhibition is 5.73% (inactive).

Take `COc1cccc(NC(=O)Nc2ccc3c(c2)C(=O)N(C)C[C@@H](OC)[C@H](C)CN(CC2CC2)[C@H](C)CO3)c1`: the activity change, negative = inhibition was 63.1% (inactive).

Take `Cc1nn(CC(C)C)c2c1C(c1cnn3cccnc13)CC(=O)N2` (configuration not stated): the activity change, negative = inhibition is -4.06% (inactive).

Regarding `CC(C)c1cc(C2CCN(C(=O)Cc3c[nH]c4ccccc34)CC2)[nH]n1`, the activity change, negative = inhibition is 5.9% (inactive).

For `O=C(NCc1cccc(Br)c1)c1nc(Nc2ccc(F)cc2)c2ccccc2n1`, the activity change, negative = inhibition was -65.9% (inactive).

With `CC1(C)[C@@H](O[C@H]2O[C@H](C(=O)O)[C@@H](O)[C@H](O)[C@@H]2O[C@@H]2O[C@H](C(=O)O)[C@@H](O)[C@H](O)[C@H]2O)CC[C@@]2(C)[C@H]3C(=O)C=C4[C@@H]5C[C@@](C)(C(=O)O)CC[C@]5(C)CC[C@@]4(C)[C@]3(C)CC[C@@H]12`, the activity change, negative = inhibition is 15.6% (inactive).

Turning to `Cc1cc(C)c(C#N)c(Sc2ccc(Cl)cc2)n1`, the activity change, negative = inhibition is -73.5% (active).

On to `CCOc1cccc(C2c3[nH]c4ccccc4c3CCN2C(=O)c2ccccc2)c1` (configuration not stated), for which the activity change, negative = inhibition was -34.3% (inactive).

Take `COc1cccc(-c2cn[nH]c2C2CCCN2S(=O)(=O)c2ccc(Cl)cc2)c1` (configuration not stated): the activity change, negative = inhibition is -31.9% (inactive).

For `Cc1cc(N2CCC(C(=O)Nc3nnc(-c4cccnc4)s3)CC2)n2ncnc2n1`, the activity change, negative = inhibition was -5.63% (inactive).

In the case of `CCOc1ccccc1NC(=O)C(=O)NCCc1csc(-c2cccc(F)c2)n1`, the activity change, negative = inhibition is -13.3% (inactive).

As to `Cc1oc(C(C)(C)C)cc1C(=O)Nc1ccc(SCc2cccc(Cl)c2F)cc1`, the activity change, negative = inhibition is -75.3% (active).

As for `Cc1cc(C)c2c(n1)sc1c(=O)n(C)cnc12`, the activity change, negative = inhibition is -4.83% (inactive).

As for `CC(=O)NC1(c2ccc(F)cc2)CCN(Cc2ccc(Oc3ncccn3)cc2)CC1`, the activity change, negative = inhibition was 9.39% (inactive).

As to `CCc1ccccc1NC(=O)c1nnn(Cc2nc(-c3ccccc3C)oc2C)c1C`, the activity change, negative = inhibition was -107% (active).

Turning to `CN1C(=O)c2cc(NC(=O)C3CCOCC3)ccc2OC[C@@H]2O[C@H](CC(=O)NCc3ccccc3F)CC[C@H]21`, the activity change, negative = inhibition is 11.5% (inactive).

Turning to `COC(=O)c1cc2n(n1)CCN(S(=O)(=O)c1ccc(C)cc1OC)C2`, the activity change, negative = inhibition is -2.93% (inactive).

Take `O=C(Nc1ccc(C(F)(F)F)cn1)Nc1ccc(-c2ccccc2)s1`: the activity change, negative = inhibition was -27.9% (inactive).

Turning to `Cc1ccc(-c2ccccc2-n2cnnc2)o1`, the activity change, negative = inhibition was -6.57% (inactive).

Turning to `CNC[C@H]1OCCCC[C@@H](C)Oc2ccc(NS(=O)(=O)c3ccc(F)cc3)cc2C(=O)N([C@H](C)CO)C[C@H]1C`, the activity change, negative = inhibition is 193% (inactive).

Turning to `C=CCN(Cc1ccccc1Cl)C(=O)c1ccc(CN(C)C)o1`, the activity change, negative = inhibition is -46.3% (inactive).

`Cc1nn(Cc2nc(-c3ccc(NC(=O)C4CCCO4)cc3)oc2C)c(C)c1C` (configuration not stated): the activity change, negative = inhibition is 33.9% (inactive).
